Experimental data: PubChem BioAssay AID1159580 (chemical genetic matrix, 2015)
Where “and” joins values, the source holds several entries; their conditions need not be identical. Identical values can stand only once. About 2,000 (36%) of roughly 5,500 compounds were called active. About 18% were inconclusive and are not listed. Cut-off read from the data, not from the text of the source: active = normalized growth mostly below about 0.91 (no sharp cut-off); inconclusive = no clear call, values can overlap the other calls; inactive = mostly above about 0.92. The list shows a part of the results.

Experiment: chemical genetic growth profiling, strain panel (AID 1159580);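 note: tested at 20 µM; growth read once vehicle control cultures reached saturation at 30 °C; 1 = growth at the plate median or of vehicle wells; lower values mean less growth of the strain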
Settings: S. cerevisiae deletion strains, growth OD

Measured: normalized growth

c1cc2c(cc1[C@H]1OC[C@H]3[C@@H]1CO[C@H]3c1ccc3c(c1)OCO3)OCO2
inactive: locus YAL013W, strain DEP1, stronger effect = lower value 0.93 | locus YAL021C, strain ccr4, stronger effect = lower value 0.936 | locus YBR021W, strain FUR4, stronger effect = lower value 0.961 | locus YBR171W, strain sec66, stronger effect = lower value 0.897 | locus YBR229C, strain ROT2, stronger effect = lower value 0.941 | locus YBR231C, strain swc5, stronger effect = lower value 0.922 | locus YBR279W, strain paf1, stronger effect = lower value 0.936 | locus YCL029C, strain bik1, stronger effect = lower value 0.933 | locus YCL061C, strain MRC1, stronger effect = lower value 0.93 | locus YDL005C, strain med2, stronger effect = lower value 0.915 | locus YDL035C, strain GPR1, stronger effect = lower value 0.906 | locus YDL074C, strain BRE1, stronger effect = lower value 0.874 | locus YDL101C, strain DUN1, stronger effect = lower value 0.927 | locus YDL185W, strain tfp1, stronger effect = lower value 0.93 | locus YDR069C, strain doa4, stronger effect = lower value 0.956 | locus YDR162C, strain NBP2, stronger effect = lower value 0.894 | locus YDR195W, strain ref2 1.06 | locus YDR335W, strain msn5, stronger effect = lower value 0.934 | locus YEL037C, strain rad23, stronger effect = lower value 0.926 | locus YER110C, stronger effect = lower value 0.942 | locus YER111C, strain swi4, stronger effect = lower value 0.919 | locus YFR010W, strain ubp6, stronger effect = lower value 0.938 | locus YGL078C, strain dbp3, stronger effect = lower value 0.958 | locus YGL173C, strain kem1, stronger effect = lower value 0.904 | locus YGL227W, strain vid30, stronger effect = lower value 0.926 | locus YGL240W, strain doc1, stronger effect = lower value 0.89 | locus YGL248W, strain PDE1, stronger effect = lower value 0.901 | locus YGR078C, strain PAC10, stronger effect = lower value 0.856 | locus YGR135W, strain pre9, stronger effect = lower value 0.906 | locus YGR252W, strain gcn5, stronger effect = lower value 0.897 | locus YHR013C, strain ard1, stronger effect = lower value 0.871 | locus YHR079C, strain IRE1, stronger effect = lower value 0.895 | locus YIL073C, strain SPO22, stronger effect = lower value 0.783 | locus YJL134W, strain LCB3, stronger effect = lower value 0.974 | locus YJL154C, strain vps35, stronger effect = lower value 0.936 | locus YJL187C, strain SWE1 (second series), stronger effect = lower value 0.925 | locus YJL187C, strain SWE1, stronger effect = lower value 0.932 | locus YJR043C, strain POL32, stronger effect = lower value 0.959 | locus YJR066W, strain TOR1, stronger effect = lower value 0.888
0.87 (active) and 0.888 (inactive): locus YHR030C, strain SLT2, stronger effect = lower value
active: locus YAL026C, strain drs2, stronger effect = lower value 0.803 | locus YAL030W, strain snc1, stronger effect = lower value 0.908 | locus YBL061C, strain skt5, stronger effect = lower value 0.918 | locus YBR009C, strain hhf1, stronger effect = lower value 0.904 | locus YBR023C, strain chs3, stronger effect = lower value 0.906 | locus YCL011C, strain gbp2, stronger effect = lower value 0.881 | locus YCL016C, strain dcc1, stronger effect = lower value 0.911 | locus YCL069W, strain vba3, stronger effect = lower value 0.919 | locus YCR088W, strain abp1, stronger effect = lower value 0.911 | locus YDL040C, strain nat1, stronger effect = lower value 0.92 | locus YDL134C, strain PPH21, stronger effect = lower value 0.881 | locus YDL192W, strain arf1, stronger effect = lower value 0.877 | locus YDR001C, strain nth1, stronger effect = lower value 0.889 | locus YDR101C, strain arx1, stronger effect = lower value 0.895 | locus YDR137W, strain rgp1, stronger effect = lower value 0.492 | locus YDR159W, strain sac3, stronger effect = lower value 0.856 | locus YDR297W, strain sur2, stronger effect = lower value 0.905 | locus YDR318W, strain mcm21, stronger effect = lower value 0.867 | locus YDR334W, strain swr1, stronger effect = lower value 0.861 | locus YDR388W, stronger effect = lower value 0.923 | locus YDR392W, strain spt3, stronger effect = lower value 0.371 | locus YDR502C, strain sam2, stronger effect = lower value 0.869 | locus YEL003W, strain gim4, stronger effect = lower value 0.911 | locus YEL061C, strain CIN8 (second series), stronger effect = lower value 0.859 | locus YEL061C, strain CIN8, stronger effect = lower value 0.724 | locus YER015W, strain faa2, stronger effect = lower value 0.925 | locus YER016W, strain bim1, stronger effect = lower value 0.908 | locus YER155C, strain BEM2 (second series), stronger effect = lower value 0.783 | locus YER155C, strain BEM2, stronger effect = lower value 0.862 | locus YER167W, strain BCK2, stronger effect = lower value 0.813 | locus YGL086W, strain mad1, stronger effect = lower value 0.845 | locus YGL167C, strain pmr1, stronger effect = lower value 0.862 | locus YGL253W, strain hxk2, stronger effect = lower value 0.845 | locus YHR027C, strain rpn1, stronger effect = lower value 0.913 | locus YHR079C, strain IRE1 (second series), stronger effect = lower value 0.902 | locus YHR094C, strain hxt1, stronger effect = lower value 0.922 | locus YHR129C, strain ARP1, stronger effect = lower value 0.911 | locus YHR142W, strain chs7, stronger effect = lower value 0.803 | locus YHR200W, strain rpn10, stronger effect = lower value 0.884 | locus YIL066C, strain RNR3, stronger effect = lower value 0.828 | locus YIL125W, strain kgd1, stronger effect = lower value 0.889 | locus YIR030C, strain dcg1, stronger effect = lower value 0.901 | locus YJL092W, strain hpr5, stronger effect = lower value 0.914 | locus YJL095W, strain BCK1 (second series), stronger effect = lower value 0.904 | locus YJL115W, strain asf1, stronger effect = lower value 0.904 | locus YJL129C, strain trk1, stronger effect = lower value 0.722 | locus YJL164C, strain tpk1, stronger effect = lower value 0.896 | locus YJL166W, strain qcr8, stronger effect = lower value 0.88 | locus YJL168C, strain set2, stronger effect = lower value 0.927
0.714 (active) and 0.956 (inactive): locus YJL095W, strain BCK1, stronger effect = lower value
